Inconclusive results are not listed. Activity calls are given as the source filed them. Unless noted, calls follow the shape of the dose curve; as a rule, active = well fitted curve in the direction sought with a large enough effect in the repeat runs; inconclusive = weak or mixed curves; inactive = no such curve, though single readings can be large; an effect the other way counts as inactive or inconclusive.
Experiments:
[1] = qHTS assay for small molecule agonists of the p53 signaling pathway (AID 651631; calls by dose curve; also: nearly all actives have a fitted effect of over 15% in size)
Outline: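 Read-out is beta-lactamase FRET fluorescence measured 2 h after substrate addition at room temperature, in HCT-116 cells with a p53 response element-driven reporter exposed to compounds for 16 h at 37 °C.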

[2] = qHTS assay for small molecules that induce genotoxicity in human embryonic kidney cells expressing luciferase-tagged ATAD5 (AID 651632); also: nearly all actives have a fitted effect of over 15% in size
Outline: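 Genotoxicity read-out via ATAD5-luciferase: HEK293T cells, 16 hr compound incubation at 37C, Amplite detection.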

[3] = qHTS assay for small molecule agonists of the p53 signaling pathway - cell viability (AID 651633; calls by dose curve;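 also: p53RE-bla HCT reporter cells with a stable beta-lactamase p53 reporter; series mostly up to about 83 µM; nearly all actives have a fitted effect of over 30% in size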)
Outline: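 p53RE-bla cells were treated with compound for 16 hours at 37 C. Cytotoxicity was then measured as CellTiter-Glo luminescence after 30 min at room temperature.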

[4] = qHTS assay for small molecules that induce genotoxicity in human embryonic kidney cells expressing luciferase-tagged ATAD5 - cell viability (AID 651634; calls by dose curve; also: nearly all actives have a fitted effect of over 25% in size)
Outline: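 Live-cell protease activity (CellTiter-Fluor, fluorescence) indicates viability. HEK293T cells with luciferase-tagged ATAD5; 15.5 hr compound treatment at 37C.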

[5] = qHTS assay for small molecule disruptors of the mitochondrial membrane potential - cell viability (AID 720634; calls by dose curve;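 also: human HepG2 liver cancer cells; series mostly up to about 83 µM; nearly all actives have a fitted effect of over 20% in size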)
Outline: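 Human hepatoma HepG2 cells were treated for 1 hr with test chemicals, then given m-MPI dye and CellTiter-Glo. Cell viability reflects luminescence proportional to cellular ATP.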

[6] = qHTS assay to test for compound auto fluorescence at 590 nm (red) in HepG2 cells (AID 720674)
Outline: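 Seeding: 2,000 HepG2 cells/well, MEM/10% FBS, overnight 37 C. Dosing: compound vs DMSO. Incubation: 1 hr, 37 C, 5% CO2. Read: fluorescence 540 ex/590 em, Rose Bengal sodium as red reference.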

[7] = qHTS assay to test for compound auto fluorescence at 535 nm (green) in HepG2 cells (AID 720675)
[8] = qHTS assay to test for compound auto fluorescence at 460 nm (blue) in HEK293 cells (AID 720678)
Outline: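 HEK293 cells (2,000 per well, medium with 10% dialyzed FBS) attached for 4-5 hr at 37C, then received compound and stood overnight at 37C, 5% CO2. Blue fluorescence was read at Ex/Em 405/460 nm and expressed relative to triamterene.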

[9] = qHTS assay to test for compound auto fluorescence at 590 nm (red) in HEK293 cells (AID 720679)
Outline: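 HEK293 cells (2,000/well, medium with 10% dialyzed FBS) attached for 4-5 hr at 37C, received 23 nL compound and were incubated overnight at 37C, 5% CO2. Red fluorescence was then read at 540/590nm Ex/Em, referenced to Rose Bengal sodium.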

[10] = qHTS assay to test for compound auto fluorescence at 535 nm (green) in HEK293 cells (AID 720680)
[11] = qHTS assay to test for compound auto fluorescence at 460 nm (blue) in HEK293 cell free culture (AID 720681)
Outline: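 Compounds were added to cell-free DMEM with 10% FBS and fluorescence read directly. The blue channel used 405 nm excitation and 460 nm emission, with triamterene as the reference fluorophore.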

[12] = qHTS assay to test for compound auto fluorescence at 535 nm (green) in HEK293 cell free culture (AID 720682)
Outline: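 Fluorescein serves as the green reference fluorophore; each compound's intrinsic emission at 535 nm (excitation 485 nm) is reported as an equivalent amount of that dye, measured in serum-containing DMEM without cells.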

[13] = qHTS assay to test for compound auto fluorescence at 590 nm (red) in HepG2 cell free culture (AID 720684)
Outline: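 Compound was pinned into wells holding MEM with 10% FBS and no cells, and red fluorescence was read at Ex/Em 540/590 nm. Signal is expressed as auto fluorescence equivalency relative to Rose Bengal sodium.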

[14] = qHTS assay to test for compound auto fluorescence at 460 nm (blue) in HepG2 cell free culture (AID 720685)
Outline: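 Compound (23 nL) or DMSO pinned into cell-free MEM with 10% FBS; blue fluorescence read at 405/460 nm excitation/emission, expressed as auto-fluorescence equivalency to triamterene.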

[15] = qHTS assay to test for compound auto fluorescence at 535 nm (green) in HepG2 cell free culture (AID 720686)
[16] = qHTS assay to test for compound auto fluorescence at 460 nm (blue) in HepG2 cells (AID 720687)
Outline: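 HepG2 cells in MEM with 10% FBS, attached overnight at 37 C, were exposed to compound or DMSO for 1 hr at 37 C, 5% CO2. Blue fluorescence was read at 405/460 nm, with triamterene as reference fluorophore.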

[17] = target: Glucocorticoid receptor (Homo sapiens) (UniProt P04150); assay: qHTS assay to identify small molecule agonists of the glucocorticoid receptor (GR) signaling pathway (AID 720691; active = well fitted activation curve with a large enough effect in the signal ratio in the repeat runs, not every such curve was filed as active; the % refers to the signal ratio)
Sequence of Glucocorticoid receptor (Homo sapiens) (P04150 whole entry, looked up): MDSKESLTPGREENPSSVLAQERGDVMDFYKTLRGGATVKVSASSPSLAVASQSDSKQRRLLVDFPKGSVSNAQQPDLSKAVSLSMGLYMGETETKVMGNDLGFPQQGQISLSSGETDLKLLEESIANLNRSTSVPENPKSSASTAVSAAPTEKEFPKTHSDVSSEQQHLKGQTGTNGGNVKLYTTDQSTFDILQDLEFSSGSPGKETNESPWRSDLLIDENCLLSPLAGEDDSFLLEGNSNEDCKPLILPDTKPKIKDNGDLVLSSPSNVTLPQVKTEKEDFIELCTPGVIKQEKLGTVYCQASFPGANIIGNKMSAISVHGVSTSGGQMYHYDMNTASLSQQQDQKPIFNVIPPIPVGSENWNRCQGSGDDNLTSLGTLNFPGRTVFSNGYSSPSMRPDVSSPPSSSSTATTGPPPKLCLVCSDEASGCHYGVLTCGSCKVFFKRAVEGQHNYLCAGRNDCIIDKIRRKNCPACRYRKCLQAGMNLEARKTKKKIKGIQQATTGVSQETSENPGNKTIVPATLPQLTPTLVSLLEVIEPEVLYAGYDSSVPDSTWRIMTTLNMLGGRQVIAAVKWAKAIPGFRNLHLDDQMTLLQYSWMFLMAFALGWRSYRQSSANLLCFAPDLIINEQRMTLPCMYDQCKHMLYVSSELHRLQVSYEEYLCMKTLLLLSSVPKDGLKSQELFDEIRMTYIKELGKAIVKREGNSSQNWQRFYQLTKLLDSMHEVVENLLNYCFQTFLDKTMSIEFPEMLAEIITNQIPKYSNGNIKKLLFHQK
Outline: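 Beta-lactamase reporter activity, read as fluorescence intensity, was measured in GR-bla HeLa cells exposed to compounds for 18 h at 37 C and then loaded with LiveBLAzer B/G FRET substrate for 2 h at room temperature.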

[18] = target: Glucocorticoid receptor (Homo sapiens) (UniProt P04150); assay: qHTS assay to identify small molecule antagonists of the glucocorticoid receptor (GR) signaling pathway (AID 720692; active = well fitted inhibition curve with a large enough effect in the signal ratio in the repeat runs, not every such curve was filed as active; the % refers to the signal ratio)
Outline: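 Fluorescence from cleaved LiveBLAzer B/G FRET substrate reports GRE-driven beta-lactamase in HeLa cells; compounds are tested against 5 nM dexamethasone (final) over 18 h at 37 C, substrate incubation 2 h at room temperature.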

[19] = qHTS assay for small molecule disruptors of the mitochondrial membrane potential (AID 720635)
Outline: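 HepG2 cells exposed to compound 1 hr at 37C, then Mito-MPS dye 30 min. Ratio read of aggregate (540/590 nm) versus monomer (490/535 nm) fluorescence.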

[20] = qHTS assay to test for compound auto fluorescence at 590 nm (red) in HEK293 cell free culture (AID 720683)
Outline: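 Cell-free wells of DMEM with 10% FBS received compound, and intrinsic fluorescence was read at excitation/emission 540/590 nm. Values expressed as equivalence to Rose Bengal sodium.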

Measured: Potency

CCCCCCC=O
not listed: [19] | [20]
inactive: all other assays above

C=C(C)C(=O)OCC(C)C
not listed: [9] | [17] | [18]
inactive: all other assays above

CCCCCCCCCCN
not listed: [13] | [16] | [19]
inactive: all other assays above

CCCOC(=O)c1ccccc1
not listed: [14] | [16] | [19]
inactive: all other assays above

O=C(O)c1ccccc1C(=O)O
not listed: [9] | [13] | [14]
inactive: all other assays above

CCCCCC(=O)O
not listed: [13] | [14] | [17] | [18]
inactive: all other assays above

c1ccc2c(c1)Cc1ccccc1-2
not listed: [13] | [16]
inactive: all other assays above

CC(CCl)OP(=O)(OC(C)CCl)OC(C)CCl (configuration not stated)
not listed: [13] | [14] | [18] | [19]
inactive: all other assays above

C=CCCCCCCCCC(=O)O
not listed: [11] | [16] | [19]
inactive: all other assays above

CCOCCOCCOCCO
not listed: [9] | [17] | [18]
inactive: all other assays above

Cc1ccc(S(=O)(=O)N=C=O)cc1
not listed: [11] | [13] | [20]
inactive: all other assays above

CCCCCCCCCCO
not listed: [11] | [13] | [20]
inactive: all other assays above

C=CC(=O)OCCC(=O)O
not listed: [11] | [13] | [16] | [18]
inactive: all other assays above

CCOC(=O)n1ccn(C)c1=S
not listed: [11] | [19]
inactive: all other assays above

CC(=O)c1ccc(O)cc1
inactive: all assays above

O=C(O)CCCCCCCCC(=O)O
not listed: [14] | [16] | [17] | [18] | [19]
inactive: all other assays above

COc1ccccc1OCC(O)CO (configuration not stated)
not listed: [9] | [13] | [17] | [18]
inactive: all other assays above

CC(=O)CC(C)(C)O
not listed: [9] | [19]
inactive: all other assays above
